# DT40 TDP1 CPT: qHTS for Inhibitors of human tyrosyl-DNA phosphodiesterase 1 (TDP1): qHTS in cells in presence of CPT | 12% of 420,000 active | Potency, µM (titrated, usually from 46.2 µM), for the others: at the top dose activity change, negative = growth inhibition, usual class: inhibitors | AID 686979, 2013 | chicken DT40 Tdp1-/-;hTDP1 cells + 20 nM CPT, ATP luminescence, 48 h; further: potency means the concentration at half of the fitted maximal effect; nearly all actives have a fitted effect of over 55% in size
#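 Chicken DT40 Tdp1-/- cells complemented with human TDP1, 400 cells/well, exposed to compounds plus 20 nM camptothecin for at least 48 h at 37 C; viability read as ATP content by CellTiter-Glo luminescence.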
# IL-1B inflam inh: qHTS for Inhibitors of Inflammasome Signaling: IL-1-beta AlphaLISA Primary Screen; THP-1 LPS/ATP IL-1B secretion, AlphaLISA, 16 h; hits give low values; activity change, % at 57.5 µM; 4.7% of 360,000 active; AID 743279, 2014; in the data active means activity change below about -50%; inconclusive means mostly about -30% to -49%
#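 Secreted IL-1B measured by AlphaLISA bead assay after 16 h compound exposure of THP-1 cells; compounds (final up to 57.5 uM) added 1 h before LPS (250 ng/mL) and ATP (1.25 mM) stimulation; lower signal means less secretion.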
# HT1080-NT tox: qHTS for induction of synthetic lethality in tumor cells producing 2HG: qHTS for the HT-1080-NT fibrosarcoma cell line; HT-1080-NT fibrosarcoma viability, CellTiter-Glo ATP luminescence, 48 h; Potency, µM (top dose mostly 46.1 µM), without a hit: at the highest dose activity, negative = less viability, most hits filed as cytotoxic; 1.6% of 360,000 active; AID 686970, 2013;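 further: NT is the 2HG producing partner of a matched IDH1 knockdown line; potency means the concentration at half of the fitted maximal effect; 0% = DMSO-treated cells and -100% = media-only wells without cells; nearly all actives have a fitted effect of over 55% in size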
#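 Compounds were tested in concentration-response format on HT-1080-NT cells for 48 hours at 37 degrees C. Cell viability came from CellTiter-Glo luminescence; curves were classified by r2, response magnitude and activity.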
# ELG1 repair inh: qHTS screen for small molecules that inhibit ELG1-dependent DNA repair in human embryonic kidney (HEK293T) cells expressing luciferase-tagged ELG1; HEK293T ELG1-luciferase reporter, luminescence, 16 h; DNA damage induced by 5-fluorouridine; Potency, µM (titrated, usually from 46.1 µM), without a hit: top-dose activity change, negative = inhibition, hits mostly inhibitors; 2.3% of 330,000 active; AID 504467, 2011; further: potency means the concentration at half of the fitted maximal effect; nearly all actives have a fitted effect of over 55% in size
#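 DMSO vehicle served as the neutral condition. Each well held 2,000 cells given 5-fluorouridine plus compound; after 16 hr at 37 °C/5% CO2, ONE-Glo was added and luciferase measured 30 min later.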
# TDP1 cell noCPT: qHTS for Inhibitors of human tyrosyl-DNA phosphodiesterase 1 (TDP1): qHTS in cells in absence of CPT. DT40 Tdp1-/- hTDP1 cells, no CPT, ATP luminescence, 48 h. Potency, µM (series often up to 46.2 µM), for inactives: top-dose activity change, negative = growth inhibition, actives largely listed as inhibitors. 15% of 420,000 active. AID 686978, 2013; further: potency means the concentration at half of the fitted maximal effect; nearly all actives have a fitted effect of over 55% in size
#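 Chicken DT40 Tdp1-/- cells stably complemented with human TDP1 were seeded at 400 cells/well with DMSO in place of 20 nM camptothecin. After compound pinning, cells grew at least 48 hr at 37 °C; viability read by CellTiter-Glo luminescence.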
# HT1080 IDH1KD tx: qHTS for induction of synthetic lethality in tumor cells producing 2HG: qHTS for the HT-1080-IDH1KD cell line; HT-1080 IDH1 knockdown viability, ATP luminescence, 48 h; Potency, µM (doses to about 46.1 µM), for inactives: at the highest dose activity, negative = toxicity, usual class: cytotoxic; 2% of 360,000 active; AID 686971, 2013;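 further: potency means the concentration at half of the fitted maximal effect; 0% = DMSO wells and -100% = cell-free medium wells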
#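 IDH1KD HT-1080 cells, 750/well, RPMI + 5% FBS; compound pinned after 2 h settling; 48 h, 37 °C; CellTiter-Glo luminescence; % activity normalised to DMSO and no-cell wells; curves fitted, classed by r2 and efficacy.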
# * hit, by the source's call; ? = inconclusive; . = no result shown; ! = not active in a repeat; [ ] = another dose, or the depositor's remark. Hits are enriched below; roughly 19% of the tested compounds scored in any of these assays. Unless noted, the call rests on the fitted dose curve; in most records, active means well fitted curve in the direction sought with a large enough effect; inconclusive means small, poorly fitted or top-dose-only effect, or another doubt; inactive means no such curve, though single readings can be large; an effect the other way counts as inactive or inconclusive. Unless noted, on the % scale 0 is the no-effect control and ±100 the full control effect.
SMILES,DT40 TDP1 CPT,IL-1B inflam inh,HT1080-NT tox,ELG1 repair inh,TDP1 cell noCPT,HT1080 IDH1KD tx
COc1ccc2[nH]cc(CCNc3cc(-c4cccc(C#N)c4)ncn3)c2c1,20.6µM*,.,.,.,?,.
C=CC[C@H](CC(=O)N[C@H](CO)Cc1ccccc1)C(=O)N[C@H](COC(=O)[C@@H](CC=C)CC(=O)OC(C)(C)C)Cc1c[nH]c2ccccc12,?,-28.5,-8.2%,-7.3%,?,-9.7%
CCN(CC)S(=O)(=O)c1ccc(OC(C)C)c(NC(=O)C2=COCCO2)c1,?,5.3,-0.8%,?,?,7.4%
Oc1c(Br)cc(Br)cc1/C=N/c1nc2c(s1)CCCC2,?,28.0,?,.,16.4µM*,?
CCOc1ccc(-c2nnc3sc(-c4ccccc4OC)nn23)cc1,-12.9%,-13.7,13.1%,.,-6.2%,-0.4%
Cc1ccc(S(=O)(=O)C(CNC(=O)C(=O)NCCc2ccc(F)cc2)c2cccs2)cc1 (centres undefined),?,.,.,.,16.4µM*,.
COC(=O)CSc1nnc2n(-c3ccc(OC)cc3)c(=O)c3c4c(sc3n12)CCCCC4,0.7%,-25.6,-25.4%,-0.8%,-16.2%,-18.2%
Cc1cc(C)c2c(n1)nn1c(C)c(CCC(=O)Nc3cccc(C)c3C)c(C)nc21,7.31µM*,.,.,.,7.31µM*,.
Cc1cccn2c(=O)c(C(=O)NCCc3ccccc3)cnc12,-26.5%,.,.,.,?,.
Cc1sc(NC(=O)CN(Cc2ccc(F)cc2)C(=O)C(C)(C)C)c(C(N)=O)c1C,13µM*,25.4,-1.1%,?,8.2µM*,-10.2%
O=C(c1ccccc1)c1ccc(OCC(O)CN2CCN(S(=O)(=O)N3CCCCC3)CC2)cc1 (centres undefined),?,-13.3,-11.7%,18.4µM*,18.4µM*,?
CC1(C(=O)NCc2ccc(Cl)cc2)CCN1C(=O)Cc1ccc(Cl)cc1Cl (centres undefined),18.4µM*,-21.3,-15.2%,.,?,-16.6%
O=C(Nc1ccc(F)cc1)C1C2CCC3C(CCC21)C3(Cl)Cl (centres undefined),?,.,-2.6%,-12.5%,18.4µM*,0.9%
CCCCOC(=O)c1ccc(-n2nnc3c(sc4nc(C)cc(C)c43)c2=O)cc1,-22.4%,.,.,.,?,.
CN(Cc1ccccc1)S(=O)(=O)c1ccc(C(=O)Nc2nnc(C3CC3)o2)cc1,14.6µM*,20.2,-26.1%,-17.8%,20.6µM*,?
CCOCCCNC(=S)Nc1ccc2nc(N3CCOCC3)cc(C)c2c1,-23.3%,-12.0,1.3%,6.3%,?,0.6%
COc1ccc(CN2CCC(CO)(Cc3cccc(C(F)(F)F)c3)CC2)cc1Cn1cccn1,?,-75.3*,3.5%,?,18.4µM*,-1.5%
CC1=CC(C)(C)N(C(=O)CNC2CCCC2)c2cc(C)ccc21,?,0.0,-16.8%,-7.2%,25.9µM*,-1.3%
COc1ccccc1C(=O)N(Cc1cc2cccc(C)c2nc1N1CCC(O)CC1)C1CC1,-6.8%[9.04 µM],.,.,.,16.4µM*,.
COc1cccc(-c2nc(S(=O)(=O)c3ccc(C)cc3)c(N3CCCCCC3)o2)c1,23.1µM*,.,.,.,4.61µM*,.
COC(=O)[C@@]12C[C@@H](CC(=O)NCc3ccccc3)C(=O)N(Cc3cccc4ccccc34)C1=CCC(C)(C)C2,?,-82.8*,?,.,18.4µM*,?
COc1ccc(-c2ccc(-c3nc4ccc(C)cn4c3NC3CCCCC3)cc2OC)cc1,10.3µM*,-55.1*!,?,?,13µM*,?
COc1cc(OC)c(C(=O)OC(C)C(=O)Nc2cccc(C(F)(F)F)c2)cc1OC (centres undefined),23.1µM*,9.5,-2.5%,-7.1%,?,-19.8%
Cc1cccc2cc(CN(C(=O)c3ccc(N4CCCCC4)cc3)C3CC3)c(N3CCC(O)CC3)nc12,-0.8%[9.04 µM],.,.,.,-24.4%,.
C[C@@H]1C[C@H]2[C@@H]3CCC4=CC(=O)C=C[C@]4(C)[C@@]3(F)C(O)C[C@]2(C)[C@@]1(O)C(=O)CO (some centres undefined),5.2%,.,.,.,-25.7%,.
SMILES,DT40 TDP1 CPT,IL-1B inflam inh,HT1080-NT tox,ELG1 repair inh,TDP1 cell noCPT,HT1080 IDH1KD tx
Cc1ccc(N2C3=C(C(=O)CC(C)(C)C3)C(c3cn(C)nc3C)C3=C2CC(C)(C)CC3=O)cc1,14.6µM*,-25.4,-24.5%,.,13µM*,?
CCc1ccc(/C=N/NC(=O)c2cc(-c3cccc([N+](=O)[O-])c3)n[nH]2)cc1,3.66µM*,15.8,7.31µM*,?,2.91µM*,6.51µM*
O=C(COC(=O)c1ccc(C(F)(F)F)cc1)Nc1cccc(S(=O)(=O)N2CCCCC2)c1,-19.5%,0.0,-1.1%[9.24 µM],9.0%,0.3%,-1.6%
CC1CCCCN1C(=O)C1CCCN(S(=O)(=O)c2cccc3nsnc23)C1 (centres undefined),?,60.7,12.6%,4.2%,-19.1%,15.5%
C[N+](C)(CCOc1ccccc1)Cc1cccs1,5.6%,.,.,.,-24.9%,.
Oc1ccc(C=Nc2ccc(N3CCOCC3)cc2)c(O)c1,-22.4%,2.7,-9.5%,-11.0%,-20.3%,-16.0%
Cn1c(=O)c2c(nc(N3CCOCC3)n2Cc2ccc(Br)cc2)n(C)c1=O,10.3µM*,.,.,.,20.6µM*,.
